Whole data set: some 39,000 sequences, median “fluorescence intensity (a.u.)” near 4,300, cut for the highest 2% near 39,000. This is one part of a sample in which the highest values are shown more often than they occur.

The target of the test is T1, OsSMF1 (Oryza sativa, UniProt Q6ZLB0 1-436).
T1 sequence: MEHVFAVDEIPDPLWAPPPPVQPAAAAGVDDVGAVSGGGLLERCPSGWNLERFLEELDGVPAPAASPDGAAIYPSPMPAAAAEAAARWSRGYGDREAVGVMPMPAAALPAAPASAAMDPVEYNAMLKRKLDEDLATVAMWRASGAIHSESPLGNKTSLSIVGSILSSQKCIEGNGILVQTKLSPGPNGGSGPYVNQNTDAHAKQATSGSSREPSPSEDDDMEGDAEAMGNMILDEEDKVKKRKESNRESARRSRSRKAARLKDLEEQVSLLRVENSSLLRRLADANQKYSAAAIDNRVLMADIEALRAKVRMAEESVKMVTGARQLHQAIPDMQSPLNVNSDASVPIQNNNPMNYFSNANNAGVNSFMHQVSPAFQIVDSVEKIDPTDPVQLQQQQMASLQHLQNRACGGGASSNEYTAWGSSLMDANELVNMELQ
The experiment in a line: protein-binding microarray (RPBM); PBS, 2% BSA, 51.3 ng/ul salmon testes DNA, 50 uM zinc acetate, 200 nM TF, 25 C, 1 h; high values mean tight binding. Particulars: protein: recombinant; tags: N-terminal polyhistidine and DsRed monomer fusion (pET32a); chain copies: 2; label: CyDye5-dUTP incorporated in the synthesized complementary strand; 3' TTTTT single-stranded linker to array surface; dsDNA, one strand shown. The procedure, abridged: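 Transcription factors, each fused N-terminally to a polyhistidine tag and DsRed, were expressed in E. coli BL21-CodonPlus and purified on Ni–NTA. A custom Agilent array was made double-stranded by primer extension with Cy5-dUTP and blocked with 2% BSA. It was incubated with 200 nM protein in PBS, 2% BSA, salmon testes DNA and 50 µM zinc acetate at 25 °C for 1 h, then washed. The binding signal is per-feature fluorescence intensity (arbitrary units) read on an Axon 4000B scanner.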
As to “TTATAAATTAAATTTTATGTAATGAAAATAATATCATTGGCGGAGTCACCTAGTGCAG”, the binding signal is 3900 fluorescence intensity (a.u.).
To “TGGTTGTATTAGGTTAATAAGCCACGTCAGTGAAAAGCACCGGAGTCACCTAGTGCAG” belongs 16100 fluorescence intensity (a.u.); to “TGCTACATAAGTGACACGTCAACACCACGTTGTATAAAGACGGAGTCACCTAGTGCAG”, 53700 fluorescence intensity (a.u.).
Under “AATTCCTCTCTCTCTCTCCCCTCCCATGGCGTCACTGTCGCGGAGTCACCTAGTGCAG” stands 6120 fluorescence intensity (a.u.); under “ATCAACGTATCTAAACCGGATGGAAACACGTATCTAAACACGGAGTCACCTAGTGCAG”, 6180 fluorescence intensity (a.u.).
As for “TAAGATCACCTATAGATATATCATTCCAAGTCATAGATTGCGGAGTCACCTAGTGCAG”, the binding signal is 6060 fluorescence intensity (a.u.).
To “CCCCAATCCTCGCATGCCAACTCACCTGTGTTGCTTTTGCCGGAGTCACCTAGTGCAG” belongs 7550 fluorescence intensity (a.u.).
Under “AACAAATATCGTTCCTCGGTGTCGTCATCGTGTTTGGATCCGGAGTCACCTAGTGCAG” stands 6670 fluorescence intensity (a.u.); under “TCCTTGTCGCGCTGCCATCGCCACCCAATGCCATCGAGCTCGGAGTCACCTAGTGCAG”, 49600 fluorescence intensity (a.u.); under “GAGCAGGAGGAGCTGAGCGACTCCGAGTCGGGCGCCGAGTCGGAGTCACCTAGTGCAG”, 40100 fluorescence intensity (a.u.).
As for “CATTCAACGCTCGCGTGCGTGCAGTGCCGTGTGTGGACCGCGGAGTCACCTAGTGCAG”, the binding signal is 54900 fluorescence intensity (a.u.).
Under “GAAAGTTGCTGCGAACATACGTGATGACGCGACTAAAGCTCGGAGTCACCTAGTGCAG” stands 5210 fluorescence intensity (a.u.).
Under “CTCCTTCCATTTGTACCCACGTCTGCTGTCCATTGACCGGCGGAGTCACCTAGTGCAG” stands 6910 fluorescence intensity (a.u.).
On to “CTGGATCGAATTGCCACGTAAGCGCCACGTCAGTGCCACACGGAGTCACCTAGTGCAG”, for which the binding signal is 20700 fluorescence intensity (a.u.).
To “GGCCTGTCGTACAAGCCGCTTTGCTTGGGCATACAAGCAACGGAGTCACCTAGTGCAG” belongs 65100 fluorescence intensity (a.u.); to “CTCCTCTCCCGCGCGCCACGCCCTCCCTCCCCTTCCCCTTCGGAGTCACCTAGTGCAG”, 4060 fluorescence intensity (a.u.).
To “TCGCCGGGCTTCTCTACGAGTACCTCGTCATCCCGTCCACCGGAGTCACCTAGTGCAG” belongs 5700 fluorescence intensity (a.u.); to “CTTGTTTGATCAAACCGATGCGACGCAGAGAGAGAGAGGTCGGAGTCACCTAGTGCAG”, 39400 fluorescence intensity (a.u.).
To “GCATGGCGCCGCCATCTCGGATTCGCCGTAGTGTCTCCGCCGGAGTCACCTAGTGCAG” belongs 35300 fluorescence intensity (a.u.); to “TCCAGTTGTGCGTGGAGATGTTGGTGAAGAGCTTCCGCTGCGGAGTCACCTAGTGCAG”, 4270 fluorescence intensity (a.u.).
As for “TGTGGTGGCGAGCGGCACGGAGGCGGGGCGGTGGAGGGAGCGGAGTCACCTAGTGCAG”, the binding signal is 3980 fluorescence intensity (a.u.).
In the case of “TGTTAGTTTTGCATGCACAGAGATGATTAGGCAGTAGCAACGGAGTCACCTAGTGCAG”, the binding signal was 3940 fluorescence intensity (a.u.).
Regarding “ACACTCTCGATGTATAGATTCACCCACGAGATGATGTGGCCGGAGTCACCTAGTGCAG”, the binding signal is 6570 fluorescence intensity (a.u.).
Under “CGCCATGGGCGACATCGACATCTACAGCCTCTACACTCCGCGGAGTCACCTAGTGCAG” stands 44200 fluorescence intensity (a.u.); under “ACATCCACAACCATCTCCACCTCACCTCGTCCATCGTCTCCGGAGTCACCTAGTGCAG”, 6010 fluorescence intensity (a.u.); under “GACTACGCGTACGCCACGCCACAACGCTTCTCGCTCTCCCCGGAGTCACCTAGTGCAG”, 4510 fluorescence intensity (a.u.).
To “TAGAGGCAAGCACGACCAATGAGGACATAGGGAATGGTTCCGGAGTCACCTAGTGCAG” belongs 9700 fluorescence intensity (a.u.); to “TGTTTAATAATAAATTTAGTAACATCAATTTTACATGATTCGGAGTCACCTAGTGCAG”, 46100 fluorescence intensity (a.u.); to “CATTTCATATCAGAAGTGTGATCACTGTAACCCGCGGCGCCGGAGTCACCTAGTGCAG”, 64500 fluorescence intensity (a.u.).
Consider “ACGGGCACGACGACCGTCGTGCTCACGGCCGCCGACGTCGCGGAGTCACCTAGTGCAG”, for which the binding signal was 4140 fluorescence intensity (a.u.).
To “TCAGCTGCGTCACCCGAGTCCTCCACTCGTCTCCGCTATTCGGAGTCACCTAGTGCAG” belongs 5650 fluorescence intensity (a.u.).
Regarding “GTATTGATGTTCTTACCATAAAAGTAACTCCATGAAAGAACGGAGTCACCTAGTGCAG”, the binding signal is 41100 fluorescence intensity (a.u.).
Under “TACAGATCGATGCGACACTCTGACACGTTACGCTCTCTCTCGGAGTCACCTAGTGCAG” stands 6440 fluorescence intensity (a.u.); under “CACATCGAACGGTCCAAGAACAACCACATCACCAATGTGCCGGAGTCACCTAGTGCAG”, 3710 fluorescence intensity (a.u.); under “ATCACGTGATTAAAACAGTAATTATCGAGCACGGAAGGAACGGAGTCACCTAGTGCAG”, 40600 fluorescence intensity (a.u.).
Under “TGGCCGGAATCACACGCACAAGGTGCTGCGTCACCTATAACGGAGTCACCTAGTGCAG” stands 9040 fluorescence intensity (a.u.); under “ATTCCATATTTCCATTCCACACGTCTTGAGAGCTAATCTTCGGAGTCACCTAGTGCAG”, 3400 fluorescence intensity (a.u.).
Under “TTTGCATGCTTCATTACCACCTTCATCCACGTTGAAAGTACGGAGTCACCTAGTGCAG” stands 4160 fluorescence intensity (a.u.).
For “CCGTCTTTTCTTTCTTCACGCCAGCGTCGCCGTGGTCAAGCGGAGTCACCTAGTGCAG”, the binding signal is 3650 fluorescence intensity (a.u.).
For “TTCTTCTTGGTGGTGGTGGGGCCTGGAAACTATGTGACTTCGGAGTCACCTAGTGCAG”, the binding signal was 4270 fluorescence intensity (a.u.).
Under “GTGCGCGCGGTGCTTAGGCAGACGCGGCCCAGATCGGCGCCGGAGTCACCTAGTGCAG” stands 40500 fluorescence intensity (a.u.); under “AGCCGCGGTCACGCACGCCACGCGTTCGATCGATCGATCACGGAGTCACCTAGTGCAG”, 4120 fluorescence intensity (a.u.).
Regarding “CGGGAGAGAAGCCCACGTCACTCCCATAAATGGATGTGGACGGAGTCACCTAGTGCAG”, the binding signal was 9320 fluorescence intensity (a.u.).
Under “TCCAAGAAAGAAAGGAGAATTATCCGGCAGTTTCAGAGGTCGGAGTCACCTAGTGCAG” stands 22200 fluorescence intensity (a.u.).
Under “GAGGGGCGCGGGCGCCGAGCTCCATCTGGCGAGCAGGGTACGGAGTCACCTAGTGCAG” stands 42200 fluorescence intensity (a.u.).
To “GTGTGGGGCCACGTCACAGTGGGCCCCATATGTCGGTGGGCGGAGTCACCTAGTGCAG” belongs 12700 fluorescence intensity (a.u.); to “GCCGCGCCGCGCCGTGGCGTGGCGTGGCGTGGCGCGGCCACGGAGTCACCTAGTGCAG”, 6530 fluorescence intensity (a.u.).
For the sequence “AAATCACACCCACGCTCGTGCCCATTGGGTCGGGTATCCGCGGAGTCACCTAGTGCAG”, the binding signal was 3550 fluorescence intensity (a.u.).
To “ATGCCATGCCAACGCACTATGCCTGGTATCCTTAGCCATCCGGAGTCACCTAGTGCAG” belongs 4060 fluorescence intensity (a.u.); to “TCTGACGGGCGATGACGACGACGACGGTGCAAAAGCCTGACGGAGTCACCTAGTGCAG”, 3310 fluorescence intensity (a.u.).
For the sequence “ACCAGTGCGCCACTGCCAGCGCAGCACCCGCCCGGTTTAACGGAGTCACCTAGTGCAG”, the binding signal was 3240 fluorescence intensity (a.u.).
Under “CATAGTGCAGGGGAGAAGCCAGGGAAGAGGGAGGTGACGTCGGAGTCACCTAGTGCAG” stands 3290 fluorescence intensity (a.u.); under “TGAGATATATATTTCGTATGTATATAGAGAAATAAAGAAACGGAGTCACCTAGTGCAG”, 57100 fluorescence intensity (a.u.).
To “GAGAGGGGAAGGGCGCTAGTAAGAAGCGCTAAGGGATGAGCGGAGTCACCTAGTGCAG” belongs 3180 fluorescence intensity (a.u.).
To “TCCGTATGAAATAGTGTCTCCGTCAGATTGGGGAAGCGGGCGGAGTCACCTAGTGCAG” belongs 3200 fluorescence intensity (a.u.); to “CTACTATACCTCCGTGCGTACCACATACTGTATGTAGACTCGGAGTCACCTAGTGCAG”, 4130 fluorescence intensity (a.u.).

Source of the values: article PMC7819943, “Rice protein-binding microarrays: a tool to detect cis-acting elements near promoter regions in rice”.
